Experimental data reported in PubChem BioAssay (Tox21).
Results filed as inconclusive are left out. Calls of active or inactive are those of the source. Unless noted, the call rests on the fitted dose curve; in most records, active means well fitted curve in the direction sought with a large enough effect in the repeat runs; inconclusive means weak or mixed curves; inactive means no such curve, though single readings can be large; an effect the other way counts as inactive or inconclusive.

Experiments:
[1] = target: Estrogen receptor beta (Homo sapiens) (UniProt Q92731); test: qHTS assay to identify small molecule agonists of the estrogen receptor beta (ER-beta) signaling pathway (AID 1259377; active means well fitted activation curve with a large enough effect in the signal ratio in the repeat runs, not every such curve was filed as active; the % refers to the signal ratio)
Sequence of Estrogen receptor beta (Homo sapiens) (Q92731 whole entry, looked up): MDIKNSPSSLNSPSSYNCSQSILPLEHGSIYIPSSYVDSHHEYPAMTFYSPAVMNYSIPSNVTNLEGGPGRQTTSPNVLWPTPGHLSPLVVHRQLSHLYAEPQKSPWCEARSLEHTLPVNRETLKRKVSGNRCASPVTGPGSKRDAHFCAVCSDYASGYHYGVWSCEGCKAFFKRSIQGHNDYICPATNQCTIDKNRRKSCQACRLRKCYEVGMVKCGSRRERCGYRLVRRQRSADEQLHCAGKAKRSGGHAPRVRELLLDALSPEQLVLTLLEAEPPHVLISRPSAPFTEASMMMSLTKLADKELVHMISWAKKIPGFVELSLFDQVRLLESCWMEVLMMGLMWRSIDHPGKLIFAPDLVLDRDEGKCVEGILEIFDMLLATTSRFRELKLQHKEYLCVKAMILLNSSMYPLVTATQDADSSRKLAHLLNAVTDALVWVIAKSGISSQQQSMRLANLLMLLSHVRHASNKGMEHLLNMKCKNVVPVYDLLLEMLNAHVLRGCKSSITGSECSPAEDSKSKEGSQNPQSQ
Procedure, shortened: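 Read-out: beta-lactamase FRET fluorescence. Cell line: ER-beta-UAS-bla HEK293T in 2% charcoal-stripped FBS. Exposure: 16 hr at 37C. Substrate step: 2 h at room temperature.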

[2] = target: Estrogen receptor beta (Homo sapiens) (UniProt Q92731); test: qHTS assay to identify small molecule antagonists of the estrogen receptor beta (ER-beta) signaling pathway (AID 1259378; active means well fitted inhibition curve with a large enough effect in the signal ratio in the repeat runs, not every such curve was filed as active; the % refers to the signal ratio)
Procedure, shortened: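 Antagonist mode: compounds added to beta-lactamase reporter HEK293T ER-beta-UAS cells stimulated with E2 (1nM final), 16 hr at 37C. LiveBLAzer B/G FRET substrate, 2 hours room temperature, fluorescence read-out.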

[3] = qHTS assay to identify small molecule agonists of the androgen receptor (AR) signaling pathway in the presence of an antagonist - cell viability counter screen (AID 1259379);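 further: MDA-kb2 human breast cancer cells carrying an MMTV luciferase reporter; series mostly up to about 92 µM; nearly all actives have a fitted effect of over 25% in size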
Procedure, shortened: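 Cells: MDA-kb2 (MMTV-luc, AR and GR elements), 3,000/well, 5 hr settle. Added: nilutamide 3.0uM final, then compounds (15 conc.). Incubation: 16 hr, 37C, no CO2. Read-out: CellTiter-Fluor, 1 hr, fluorescence.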

[4] = qHTS assay to identify small molecule antagonists of the estrogen receptor beta (ER-beta) signaling pathway - cell viability counter screen (AID 1259382);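 further: HEK293T cells carrying ER-beta-UAS-bla reporter stimulated with estradiol; series mostly up to about 92 µM; nearly all actives have a fitted effect of over 55% in size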
Procedure, shortened: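 Cells: ER-beta-UAS-bla HEK293T, 2,000/well, 2% CS-FBS, 6 hr settle. Cpd + E2 (1nM final), 16 hr, 37C/5% CO2. Bla FRET substrate 2 hr RT, then CellTiter-Glo 30 min RT, luminescence.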

[5] = target: Estrogen receptor (Homo sapiens) (UniProt P03372); test: qHTS assay to identify small molecule agonists of the estrogen receptor alpha (ER-alpha) signaling pathway in the presence of an antagonist (AID 1259383; calls by dose curve; further: top concentration of the series differs between compounds; nearly all actives have a fitted effect of over 15% in size)
Sequence of Estrogen receptor (Homo sapiens) (P03372 whole entry, looked up): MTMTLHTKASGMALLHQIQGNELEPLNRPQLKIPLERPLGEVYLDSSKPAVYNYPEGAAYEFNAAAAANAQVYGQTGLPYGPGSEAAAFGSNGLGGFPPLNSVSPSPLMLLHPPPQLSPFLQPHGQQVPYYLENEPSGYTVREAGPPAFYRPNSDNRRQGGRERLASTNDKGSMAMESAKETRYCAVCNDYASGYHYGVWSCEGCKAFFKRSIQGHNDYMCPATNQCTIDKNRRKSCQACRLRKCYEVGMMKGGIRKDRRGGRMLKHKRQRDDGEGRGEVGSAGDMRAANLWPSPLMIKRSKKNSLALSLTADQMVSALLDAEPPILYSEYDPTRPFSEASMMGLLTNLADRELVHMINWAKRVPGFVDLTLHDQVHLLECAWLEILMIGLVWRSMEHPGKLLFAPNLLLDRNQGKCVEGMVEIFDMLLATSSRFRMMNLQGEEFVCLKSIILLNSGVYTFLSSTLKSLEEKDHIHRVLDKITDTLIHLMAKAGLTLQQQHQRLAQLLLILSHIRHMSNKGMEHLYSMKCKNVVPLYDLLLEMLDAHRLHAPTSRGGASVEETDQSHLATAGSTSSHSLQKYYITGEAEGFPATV
Procedure, shortened: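 VM7Luc4E2, endog. ER-alpha + 4×ERE-luc; charcoal-stripped FBS, phenol red-free, 5 d; 24hr plating; +10.0nM ICI-182,780 (final); cpds 15 conc, 22hr, 37C/5% CO2; ONE-Glo luminescence.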

[6] = qHTS assay to identify small molecule agonists or antagonists of the thyroid stimulating hormone receptor (TSHR) signaling pathway - wild type cell line counter screen (AID 1259384; calls by dose curve)
Procedure, shortened: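 Counter screen in untransfected Hek293: compounds (15-point titration, triplicate) plus phosphodiesterase inhibitor Ro20-1724 added after 18 h plating; 30 min RT. Intracellular cAMP via competitive d2/cryptate immunoassay, 1 h incubation.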

[7] = target: Thyrotropin receptor (Homo sapiens) (UniProt P16473); test: qHTS assay to identify small molecule antagonists of the thyroid stimulating hormone receptor (TSHR) signaling pathway (AID 1259385; calls by dose curve; further: nearly all actives have a fitted effect of over 20% in size)
Sequence of Thyrotropin receptor (Homo sapiens) (P16473 whole entry, looked up): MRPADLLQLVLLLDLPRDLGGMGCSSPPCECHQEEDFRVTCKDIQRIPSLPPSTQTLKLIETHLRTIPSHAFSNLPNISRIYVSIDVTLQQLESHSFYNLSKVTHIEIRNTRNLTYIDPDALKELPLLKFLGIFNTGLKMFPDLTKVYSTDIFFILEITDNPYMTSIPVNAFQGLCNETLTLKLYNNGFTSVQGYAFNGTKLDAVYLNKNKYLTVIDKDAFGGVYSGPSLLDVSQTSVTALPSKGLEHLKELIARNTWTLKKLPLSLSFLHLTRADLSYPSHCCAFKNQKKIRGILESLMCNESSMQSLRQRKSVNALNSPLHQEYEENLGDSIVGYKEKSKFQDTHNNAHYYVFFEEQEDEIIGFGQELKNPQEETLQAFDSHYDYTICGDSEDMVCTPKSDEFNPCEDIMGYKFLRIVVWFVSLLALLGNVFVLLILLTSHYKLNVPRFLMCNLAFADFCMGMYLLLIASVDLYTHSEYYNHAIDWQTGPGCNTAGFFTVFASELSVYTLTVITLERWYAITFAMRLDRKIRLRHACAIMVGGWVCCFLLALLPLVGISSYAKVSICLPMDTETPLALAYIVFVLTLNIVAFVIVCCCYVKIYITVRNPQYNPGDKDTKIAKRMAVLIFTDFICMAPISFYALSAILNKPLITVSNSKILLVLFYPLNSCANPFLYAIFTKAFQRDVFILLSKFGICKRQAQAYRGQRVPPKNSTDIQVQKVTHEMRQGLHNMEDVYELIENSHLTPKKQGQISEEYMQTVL
Procedure, shortened: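 Antagonist mode: compound-treated TSHR-expressing HEK293 cells were stimulated with 1.5 ng/mL TSH (final) in presence of Ro20-1724 for 30 min at RT. HTRF cAMP detection after 1 h; each compound tested at 15 concentrations, triplicate.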

[8] = qHTS assay to identify small molecule agonists of the estrogen receptor alpha (ER-alpha) signaling pathway in the presence of an antagonist - cell viability counter screen (AID 1259386);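 further: series mostly up to about 92 µM; cells exposed to compounds for 22 h at 37 °C before the viability read; nearly all actives have a fitted effect of over 30% in size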
Procedure, shortened: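 VM7Luc4E2, stripped-serum pre-culture 5 d; 24hr plating; +ICI-182,780 10.0nM final; cpds 15 conc, 22hr, 37C/5% CO2; CellTiter-Fluor added at 21hr, fluorescence 1hr later.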

[9] = target: Progesterone receptor (Homo sapiens) (UniProt P06401); test: qHTS assay to identify small molecule agonists of the progesterone receptor (PR) signaling pathway (AID 1346784; calls by dose curve; further: nearly all actives have a fitted effect of over 30% in size)
Sequence of Progesterone receptor (Homo sapiens) (P06401 whole entry, looked up): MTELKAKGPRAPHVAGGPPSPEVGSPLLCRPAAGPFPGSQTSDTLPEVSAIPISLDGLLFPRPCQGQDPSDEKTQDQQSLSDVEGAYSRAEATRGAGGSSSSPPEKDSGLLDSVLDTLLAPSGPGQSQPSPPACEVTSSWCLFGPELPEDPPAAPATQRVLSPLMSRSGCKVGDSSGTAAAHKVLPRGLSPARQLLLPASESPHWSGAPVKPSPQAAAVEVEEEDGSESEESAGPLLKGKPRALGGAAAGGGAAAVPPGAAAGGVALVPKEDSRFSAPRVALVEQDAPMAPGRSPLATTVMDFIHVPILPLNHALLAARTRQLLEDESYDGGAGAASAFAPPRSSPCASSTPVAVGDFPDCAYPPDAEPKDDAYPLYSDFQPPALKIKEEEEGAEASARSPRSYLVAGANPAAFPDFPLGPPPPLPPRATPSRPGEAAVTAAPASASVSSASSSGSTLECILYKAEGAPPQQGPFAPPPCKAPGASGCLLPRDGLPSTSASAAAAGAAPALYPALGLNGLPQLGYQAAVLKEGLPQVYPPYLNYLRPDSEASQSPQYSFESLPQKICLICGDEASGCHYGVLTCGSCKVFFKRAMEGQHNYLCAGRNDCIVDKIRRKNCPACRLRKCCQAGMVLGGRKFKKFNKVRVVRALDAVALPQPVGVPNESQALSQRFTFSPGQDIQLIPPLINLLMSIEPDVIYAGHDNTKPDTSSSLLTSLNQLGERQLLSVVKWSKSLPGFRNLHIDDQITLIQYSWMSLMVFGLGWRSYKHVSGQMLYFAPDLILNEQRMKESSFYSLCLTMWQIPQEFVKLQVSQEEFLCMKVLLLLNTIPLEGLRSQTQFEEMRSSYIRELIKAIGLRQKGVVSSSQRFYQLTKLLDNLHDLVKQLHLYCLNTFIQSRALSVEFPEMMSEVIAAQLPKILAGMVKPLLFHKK
Procedure, shortened: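 Compounds were tested for PR agonism in HEK 293T cells bearing a beta-lactamase gene under UAS control. Treatment lasted 16 hr at 37C; signal came from fluorescence of a FRET substrate.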

[10] = target: Progesterone receptor (Homo sapiens) (UniProt P06401); test: qHTS assay to identify small molecule antagonists of the progesterone receptor (PR) signaling pathway (AID 1346795; active means well fitted inhibition curve with a large enough effect in the signal ratio in the repeat runs, not every such curve was filed as active; the % refers to the signal ratio; further: potency means the concentration at half of the fitted maximal effect)
Procedure, shortened: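 In HEK293T cells bearing the PR-UAS-bla reporter, compound effects on promegestone-driven (1 nM) beta-lactamase expression are assessed after 16 hr using a fluorescent FRET substrate incubated 2 hr at room temperature.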

[11] = qHTS assay to identify small molecule antagonists of the progesterone receptor (PR) signaling pathway - cell viability counter screen (AID 1346798); further: series mostly up to about 92 µM; nearly all actives have a fitted effect of over 50% in size
Procedure, shortened: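 Following a 4 hr attachment, PR-UAS-bla HEK293T cells in charcoal-stripped FBS medium were exposed to compounds with R5020 for 16 hr; CellTiter-Glo was added and luminescence read after 30 min at room temperature.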

[12] = qHTS assay to identify small molecule agonists of the progesterone receptor (PR) signaling pathway - cell viability counter screen (AID 1346799; calls by dose curve; further: nearly all actives have a fitted effect of over 45% in size)
Procedure, shortened: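 Here, 3,000 PR-UAS-bla HEK293T cells per well were treated with compounds for 16 hr after a 6 hr preincubation at 37C and 5% CO2; cell viability is the CellTiter-Glo luminescence signal.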

[13] = qHTS assay to identify small molecule antagonists of the TGF-beta/Smad signaling pathway - cell viability counter screen (AID 1346824); further: nearly all actives have a fitted effect of over 50% in size
Procedure, shortened: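 Cytotoxicity counter-screen run in the same wells as the beta-lactamase Smad reporter read: CellTiter-Glo luminescence after 30 min at room temperature. HEK 293T SBE-bla cells had 5 hr compound exposure at 37 C with TGF-beta1 (0.25 ng/mL stock).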

[14] = qHTS assay to identify small molecule agonists of the TGF-beta/Smad signaling pathway - cell viability counter screen (AID 1346829); further: top concentration of the series differs between compounds; nearly all actives have a fitted effect of over 45% in size
Procedure, shortened: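 In parallel with the Smad reporter read, viability of HEK 293T cells stably carrying SBE-bla is quantified by ATP luminescence following 5 hr compound treatment.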

[15] = qHTS assay to identify small molecule agonists of the TGF-beta/Smad signaling pathway (AID 1346859; active means well fitted activation curve with a large enough effect in the signal ratio in the repeat runs, not every such curve was filed as active; the % refers to the signal ratio; further: series mostly up to about 77 µM)
Procedure, shortened: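 Each well held 4,000 SBE-bla HEK 293T cells incubated overnight before compound addition; 5 hr later the cleavable FRET substrate went on for 2 hr at room temperature, and fluorescence was read at two emissions.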

[16] = target: Thyrotropin-releasing hormone receptor (Homo sapiens) (UniProt P34981); test: qHTS assay to identify small molecule antagonists of the thyrotropin-releasing hormone receptor (TRHR) signaling pathway (AID 1346877; active means well fitted inhibition curve with a large enough effect in the repeat runs, not every such curve was filed as active; further: series mostly up to about 51 µM)
Sequence of Thyrotropin-releasing hormone receptor (Homo sapiens) (P34981 whole entry, looked up): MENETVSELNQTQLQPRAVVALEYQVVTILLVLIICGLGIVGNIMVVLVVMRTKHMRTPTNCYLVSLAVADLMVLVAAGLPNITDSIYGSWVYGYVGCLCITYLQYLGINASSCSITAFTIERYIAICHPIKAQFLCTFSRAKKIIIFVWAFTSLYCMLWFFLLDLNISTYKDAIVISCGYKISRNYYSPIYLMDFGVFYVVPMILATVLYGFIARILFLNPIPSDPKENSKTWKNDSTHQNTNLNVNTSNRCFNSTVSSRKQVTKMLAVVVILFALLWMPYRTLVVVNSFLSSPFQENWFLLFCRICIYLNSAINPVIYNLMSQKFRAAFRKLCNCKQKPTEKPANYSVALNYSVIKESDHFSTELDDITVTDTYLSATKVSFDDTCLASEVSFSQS
Procedure, shortened: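 Intracellular calcium fluorescence, read kinetically every second over 3 min, reports TRH-evoked signalling in HEK293 cells carrying TRHR. Test compounds were added 5 min ahead of a 1 nM TRH challenge.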

[17] = target: Thyrotropin-releasing hormone receptor (Homo sapiens) (UniProt P34981); test: qHTS assay to identify small molecule agonists of the thyrotropin-releasing hormone receptor (TRHR) signaling pathway (AID 1346891; calls by dose curve; further: series mostly up to about 58 µM)
Procedure, shortened: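 Screening of agonists relied on calcium signalling in HEK293 cells expressing human TRHR: dye loading 2 h at 37 °C preceded compound addition and a 3-min fluorescence time course.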

[18] = Human pregnane X receptor (PXR) small molecule agonists, qHTS cell viability counter screen (AID 1346977); further: nearly all actives have a fitted effect of over 50% in size
Procedure, shortened: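 Tox21 qHTS format; PXR-Luc HepG2, 2,000/well, charcoal-stripped FBS 5%. Cpd exposure 24hr. Read: CellTiter-Fluor fluorescence, multiplexed with luciferase.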

[19] = qHTS assay to identify small molecule agonists of the estrogen receptor beta (ER-beta) signaling pathway - cell viability counter screen (AID 1259380); further: nearly all actives have a fitted effect of over 30% in size
Procedure, shortened: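 HEK293T ER-beta-UAS-bla; 2% CS-FBS; 6 hr pre-plate, 16 hr cpd at 37C/5% CO2; LiveBLAzer read first, then CellTiter-Glo 30 min RT, luminescence.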

[20] = target: Androgen receptor (Homo sapiens) (UniProt P10275); test: qHTS assay to identify small molecule agonists of the androgen receptor (AR) signaling pathway in the presence of an antagonist (AID 1259381; calls by dose curve; further: nearly all actives have a fitted effect of over 15% in size)
Sequence of Androgen receptor (Homo sapiens) (P10275 whole entry, looked up): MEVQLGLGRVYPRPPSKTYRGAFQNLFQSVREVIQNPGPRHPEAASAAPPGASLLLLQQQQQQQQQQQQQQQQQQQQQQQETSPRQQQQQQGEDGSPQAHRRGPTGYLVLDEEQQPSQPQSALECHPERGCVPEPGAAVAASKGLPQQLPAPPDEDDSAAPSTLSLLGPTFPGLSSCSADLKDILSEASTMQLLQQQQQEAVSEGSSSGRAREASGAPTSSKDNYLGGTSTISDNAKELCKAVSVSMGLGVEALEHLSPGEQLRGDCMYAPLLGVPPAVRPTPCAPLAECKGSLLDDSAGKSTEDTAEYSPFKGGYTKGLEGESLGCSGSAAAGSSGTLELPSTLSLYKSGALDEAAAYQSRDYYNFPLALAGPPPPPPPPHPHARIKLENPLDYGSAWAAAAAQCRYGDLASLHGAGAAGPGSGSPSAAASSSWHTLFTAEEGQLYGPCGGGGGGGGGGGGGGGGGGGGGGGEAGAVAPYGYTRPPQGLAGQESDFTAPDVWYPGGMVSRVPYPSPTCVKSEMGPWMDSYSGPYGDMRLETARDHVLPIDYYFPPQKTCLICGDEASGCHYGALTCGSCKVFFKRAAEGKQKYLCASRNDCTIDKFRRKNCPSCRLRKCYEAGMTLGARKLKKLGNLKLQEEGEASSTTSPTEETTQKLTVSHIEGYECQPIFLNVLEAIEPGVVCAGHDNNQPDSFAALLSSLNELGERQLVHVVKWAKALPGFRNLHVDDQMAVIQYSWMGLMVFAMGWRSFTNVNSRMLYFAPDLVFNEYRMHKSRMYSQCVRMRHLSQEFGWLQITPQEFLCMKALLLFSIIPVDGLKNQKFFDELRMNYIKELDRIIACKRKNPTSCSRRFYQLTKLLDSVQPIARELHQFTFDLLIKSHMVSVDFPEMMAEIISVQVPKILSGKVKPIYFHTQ
Procedure, shortened: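 MDA-kb2 cells, 3,000/well, rested 5hr at 37C/0% CO2 → nilutamide 3.0uM final or buffer → compounds, 15 conc. → 16hr at 37C → ONE-Glo, 30min RT → luminescence.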

Measured: Potency

CCOP(=O)(O)C(N)=O
not listed: [19] | [20]
inactive: all other assays above

CCC1(CC)C(=O)NC(=O)NC1=O
not listed: [5] | [6] | [7] | [14] | [20]
inactive: all other assays above

C=CCOC(=O)C(C)(C)OC(=O)c1cc(-n2c(=O)cc(C(F)(F)F)n(C)c2=O)ccc1Cl
not listed: [6] | [7] | [9] | [10] | [19] | [20]
inactive: all other assays above

CCCCCCCCCCCCN(C)C
not listed: [10] | [14] | [19] | [20]
inactive: all other assays above

O=[N+]([O-])O[C@H]1CO[C@H]2[C@@H]1OC[C@H]2O[N+](=O)[O-]
not listed: [10] | [11] | [14] | [19] | [20]
inactive: all other assays above

CC1(C)[C@H](C(=O)O[C@H](C#N)c2cccc(Oc3ccccc3)c2)[C@@H]1C=C(Br)Br
active: [10] 17.2 µM
not listed: [5] | [8] | [19]
inactive: all other assays above

CC1(C)CC(=O)CC(C)(C)N1[O]
not listed: [5] | [7] | [10] | [14] | [20]
inactive: all other assays above

C=CCc1ccccc1O
not listed: [6] | [7] | [19] | [20]
inactive: all other assays above

N#CC(C#N)=C(C#N)C#N
not listed: [3] | [5] | [7] | [8] | [11] | [18] | [20]
inactive: all other assays above
